Reference: PubChem BioAssay (EPA / NIEHS)
Results filed as inconclusive are left out. Calls of active or inactive are those of the source. Rule for the calls: active = hit-call score of the fitted dose curve at least 0.9, where 1 is the maximum; inconclusive = response in the unintended direction; inactive = score below 0.9.

What follows are compounds tested against guinea pig Serotonin, 5-Hydroxytryptamine Receptor 4 (5HT4), HTR4 (gene 100135548) (UniProt O70528) (assay: NVS_GPCR_g5HT4: NovaScreen (NVS) G Protein-Coupled Receptor Assay for guinea pig Serotonin, 5-Hydroxytryptamine Receptor 4 (5HT4) (AID 2283294)).
Sequence of guinea pig Serotonin, 5-Hydroxytryptamine Receptor 4 (5HT4), HTR4 (gene 100135548) (O70528 whole entry, looked up): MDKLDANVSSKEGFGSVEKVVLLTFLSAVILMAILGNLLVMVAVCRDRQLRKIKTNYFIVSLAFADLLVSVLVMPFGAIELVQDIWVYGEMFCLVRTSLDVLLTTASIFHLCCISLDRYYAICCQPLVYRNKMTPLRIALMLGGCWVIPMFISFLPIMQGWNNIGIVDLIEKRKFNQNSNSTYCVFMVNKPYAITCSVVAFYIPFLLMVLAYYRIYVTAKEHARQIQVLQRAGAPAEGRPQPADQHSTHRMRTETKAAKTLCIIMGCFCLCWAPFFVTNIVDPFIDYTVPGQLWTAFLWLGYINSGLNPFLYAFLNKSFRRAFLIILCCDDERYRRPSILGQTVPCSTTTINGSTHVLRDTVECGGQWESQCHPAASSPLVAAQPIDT
Description: NVS_GPCR_g5HT4 is a biochemical, single-readout assay that uses extracted gene-proteins from Guinea pig striatal membranes in a tissue-based cell-free assay. Measurements were taken 1 hour after chemical dosing in a 48-well plate.NVS_GPCR_g5HT4 is one of one assay component(s) measured or calculated from the NVS_GPCR_g5HT4 assay. It is designed to make measurements of radioligand binding, a form of binding reporter, as detected with scintillation counting signals by Filter-based radiodetection technology.Data from the assay component NVS_GPCR_g5HT4 was analyzed into 1 assay endpoint. This assay endpoint, NVS_GPCR_g5HT4, was analyzed in the positive analysis fitting direction relative to DMSO as the negative control and baseline of activity. Using a type of binding reporter, loss-of-signal activity can be used to understand changes in the binding as they relate to the gene Htr4. Furthermore, this assay endpoint can be referred to as a primary readout, because the performed assay has only produced 1 assay endpoint. To generalize the intended target to other relatable targets, this assay endpoint is annotated to the gpcr intended target family, where the subfamily is rhodopsin-like receptor.
Binding assays used specific radioligands (tritiated, iodinated) with non-radioactive competitive displacement ligands in agonist or antagonist protocols (as indicated) and various reference compounds and inhibitors to titrate specific binding to receptors and transporters. Most enzyme assays (CYPs, kinases, phosphatases, proteases, HDACs) used recombinant protein and specific substrates (fluorescence mostly, some colorimetric and radioactive) and inhibitors, followed by a biochemical separation of substrate and product. All assays for the biochemical HTS were initially run in duplicate at a single concentration (10 uM for CYP450 assays and 25 uM for all others). […] Each assay was run with positive and negative controls, and concurrent controls on every plate. The follow-up (secondary) screen tested active chemical-pairs in concentration series, as well as a few additional assays not tested in the primary screen, some selected negative inactives, and several cases re-run in the concentration series for confirmatory purposes.

Row | Compound | AC50 | outcome
1 | CCCCCCCCCCCC[N+](C)(C)C | 17.9 µM (active) | –
2 | O=c1[nH]sc2ccccc12 | 33.7 µM (active) | –
3 | COc1ccc2cc(S(=O)(=O)N[C@H](CC(=O)N[C@H](Cc3ccc(CN4[C@H](C)CCC[C@@H]4C)cc3)C(=O)N(C)C(C)C)c3ccc4c(c3)OCO4)ccc2c1 | 16.8 µM (active) | –
4 | CN(C[C@@H](CC[N+]12CCC(C3CCCCC3)(CC1)CC2)c1ccc(Cl)c(Cl)c1)C(=O)c1cc(C(F)(F)F)cc(C(F)(F)F)c1 | 8.02 µM (active) | –
5 | C[C@]12CC[C@@H]3c4ccc(O)cc4CC[C@H]3[C@@H]1CCC2=O | – | inactive
6 | CCN(Cc1cccnc1)C(=O)c1cccc(Cl)c1[C@]1(C)C(=O)N(Cc2ccc(OC)cc2OC)c2ccc(Cl)cc21 | 15 µM (active) | –
7 | NCc1cccc(C2CCN(C(=O)c3ccc(C#Cc4ccccc4F)o3)CC2)c1 | 17.6 µM (active) | –
8 | CCOC(=O)O[C@H](C)OC(=O)c1ccc2c(c1)cc(C(=O)NC1CCN(C(C)C)CC1)n2Cc1cc(-c2ccc(Cl)s2)on1 | 23.6 µM (active) | –
9 | COc1cc(C(=O)NC2CCN(C)CC2)ccc1Nc1ncc2c(n1)N(C1CCCC1)CC(F)(F)C(=O)N2C | 8.4 µM (active) | –
10 | COc1cccc([C@H](O)C2CCN(CCc3ccc(F)cc3)CC2)c1OC | 25 µM (active) | –
11 | O=C1c2ccccc2C(=O)N1CCc1noc(-c2ccc(CN3CCCCCC3)s2)n1 | 4 µM (active) | –
12 | Clc1cc(Cl)c2c(c1)N=C1CCCCCN1C2 | 5.45 µM (active) | –
13 | Cc1occc1C(=O)Nc1ccc(C(=O)N2CCC(F)(F)/C(=C\C(=O)N3CCC(N4CCCCC4)CC3)c3ccccc32)cc1 | 0.579 µM (active) | –
14 | CN(C)c1ccc(C(=C2C=CC(=[N+](C)C)C=C2)c2ccc(N(C)C)cc2)cc1 | 7.22 µM (active) | –
15 | CC/C(=C(/CC)c1ccc(O)cc1)c1ccc(O)cc1 | 39.4 µM (active) | –
16 | Cc1cc2c(cc1C(F)(F)F)N(C(=O)Nc1ccc(Oc3cccnc3C)nc1)CC2 | 5.92 µM (active) | –
17 | CN(C)C(=O)C1(N2CCCCC2)CCN(CC[C@@]2(c3ccc(Cl)c(Cl)c3)CN(C(=O)c3ccccc3)CCO2)CC1 | 23.6 µM (active) | –
